Measurements published in PubChem BioAssay (Tox21).
Records with an inconclusive call do not appear. A call without a number means that no potency is given here. Calls of active or inactive are those of the source. Calls follow the shape of the dose curve; as a rule, active = well fitted cell-killing curve with a large enough effect in the repeat runs; inconclusive = weak or mixed curves, or effect the other way; inactive = flat fitted curve, though single readings scatter.

Test: cAMP Responsive Elements (CRE) small molecule agonists, cell-based qHTS assay: qHTS cell viability counter screen (AID 2060914); also: nearly all actives have a fitted effect of over 50% in size
Conditions: CRE-bla HEK293T viability, CellTiter-Glo luminescence, 5 h; series mostly up to 92.4 µM
Method in brief: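 HEK 293T CRE-bla; DMEM + 10% dialyzed FBS, 25 mM HEPES; 18 h pre-incubation; compound 3 h, 37 °C/5% CO2; CellTiter-Glo added after reporter read; luminescence after 30 min RT.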

| Compound | Potency |
| --- | --- |
| CC/C=C\CCOC(=O)c1ccccc1O | inactive |
| CCOC(=O)c1c(C)n(C)c2ccc(O)cc12 | inactive |
| CC1CCc2nccnc21 (centres undefined) | inactive |
| CCCCOCCCC | inactive |
| COCCCOc1cc(C[C@@H](C[C@H](N)[C@@H](O)C[C@H](C(=O)NCC(C)(C)C(N)=O)C(C)C)C(C)C)ccc1OC | inactive |
| CCCOCC(C)OCC(C)O (centres undefined) | inactive |
| CC(=O)OCC(=O)[C@@]1(O)CC[C@H]2[C@@H]3CCC4=CC(=O)CC[C@]4(C)[C@H]3C(=O)C[C@@]21C | inactive |
| CCOCCC(=O)OCC | inactive |
| CC1(C)CC(N=C=O)CC(C)(CN=C=O)C1 (centres undefined) | inactive |
| CN(C)CCn1nnnc1SCC1=C(C(=O)O)N2C(=O)[C@@H](NC(=O)Cc3csc(N)n3)[C@H]2SC1 | inactive |
| COc1nccnc1CC(C)C | inactive |
| Cc1cc(=O)[nH]c(C(C)C)n1 | inactive |
| CCCCC1CCC(=O)O1 (centres undefined) | inactive |
| NC(=O)/N=N/C(N)=O | inactive |
| C=CCCCCCCCCC=O | inactive |
| C=CC(C)(C)O | inactive |
| COCCc1ccc(OCC(O)CNC(C)C)cc1 (centres undefined) | inactive |
| Cc1nc2ccccc2n1Cc1ccc(Cl)cc1 | inactive |
| CCCC=O | inactive |
